Among the data in PubChem BioAssay (NCI) are growth inhibition values, retold here.

“And” between values parts separate entries of the source, which are not always exact repeats. Identical values can stand only once. About 79,000 compounds went through this panel and 15% of them were active in at least one assay; those are over-represented in the sample as a whole. Unmarked numbers belong to inactive results. The source made the active and inactive calls. Rule as the data show it: active = growth inhibition above about 70%; inactive = the rest.

Test [1] can be described thus: NCI Yeast Anticancer Drug Screen. Data for the rad50 strain (AID 155).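 Also: 0% = growth of vehicle-only cultures of the same strain.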 The following applies: S. cerevisiae rad50 strain growth inhibition, hits give high values; at 50.0 µM unless noted. The gist of the method: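 Growth of the mutant yeast was measured after compound exposure and referenced to vehicle-treated cultures.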
The nature of test [2]: NCI Yeast Anticancer Drug Screen. Data for the mec2-1 strain (AID 157). Particulars: S. cerevisiae mec2-1 strain, hits give high values; at 50.0 µM unless noted. The gist of the method:
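Strain: mec2-1 (DNA repair/cell cycle alteration). Compound exposure, then growth measured; inhibition expressed relative to vehicle.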

The nature of test [3]: NCI Yeast Anticancer Drug Screen. Data for the sgs1 mgt1 strain (AID 161).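 Also: 0% = growth of cultures given vehicle only.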 The following applies: S. cerevisiae sgs1 mgt1 strain, hits give high values; at 50.0 µM unless noted. The gist of the method: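 Read-out: growth inhibition vs vehicle controls. Cells: mutant yeast strain deficient in DNA damage repair.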
Test [4] can be described thus: NCI Yeast Anticancer Drug Screen. Data for the cln2 rad14 strain (AID 165).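 Also: 0% = growth equal to vehicle treated cultures.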 Particulars: S. cerevisiae cln2 rad14 strain, hits give high values; at 50.0 µM unless noted. The gist of the method: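 Compounds are applied to the cln2 rad14 yeast strain, and growth is then compared with that of vehicle-treated cultures to give inhibition.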
The nature of test [5]: NCI Yeast Anticancer Drug Screen. Data for the bub3 strain (AID 167). Particulars: S. cerevisiae bub3 mutant strain, hits give high values; at 50.0 µM unless noted. The gist of the method: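 Whole-cell yeast assay. The mutant strain was incubated with compounds, and growth inhibition was determined by comparison with vehicle-treated cells.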
Test [6] in a line: NCI Yeast Anticancer Drug Screen. Data for the mlh1 rad18 strain (AID 175). The following applies: S. cerevisiae mlh1 rad18 strain growth inhibition, hits give high values; at 50.0 µM unless noted. The gist of the method:
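Read-out is yeast growth inhibition, calculated against vehicle-only controls. The compound was applied to a strain engineered with DNA damage repair alterations.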

As to `CN(C)CCCC(=O)O`, the growth inhibition in test [1] was -13.3%; in test [2] it was -45.4%; in test [3] it was -14.1%; in test [4] it was 2.8%; in test [5], -31.9%; in test [6] it was -0.35%.

Turning to `O=C(O)CC1NC(/C(=C/c2ccccc2O)NC(=O)c2ccccc2)OC1=O` (centres undefined), the growth inhibition in test [1] is -1.5%; in test [2] it was -5.85%; in test [3] it was 15.5%; in test [4] it was -5.95%; in test [5] it was 15.2%; in test [6], -28.7%.

Turning to `CCOC(=O)C1=C(O)C(=O)C=C(O)C1=N`, the growth inhibition is -12.2% in test [1]; -2.6% in test [2]; -11.6% in test [3]; 4.5% in test [4]; -18.4% in test [5]; 9.65% in test [6].

With `O=C(Nc1ccccn1)c1ccccc1Cl`, the growth inhibition in test [1] was 1.1%; in test [2], 3.1%; in test [3], -9.5%; in test [4], 4.2%; in test [5] it was -5.9%; in test [6], 19.3%.

For `Nc1nc2c(ncn2-c2ccc(Br)cc2)c(=O)[nH]1`, the growth inhibition in test [1] was 15.2%; in test [2], -1.6%; in test [3], 20.9%; in test [4], 32.1%; in test [5] it was -4.8%; in test [6] it was 59.8%.

Consider `Cc1[nH]c(N)nc(=S)c1CCCNc1ccccc1`, for which the growth inhibition in test [1] was 6.45%; in test [2], 2.1%; in test [3] it was 6.8%; in test [4], -9.15%; in test [5] it was -32.3%; in test [6], 26.2%.

For `CCOC(=O)CN(c1ccccc1)c1nc(=[N+](C)C)ss1`, the growth inhibition was 7.05% in test [1]; 0.65% in test [2]; 6.8% in test [3]; 2.55% in test [4]; 1.35% in test [5]; 22.9% in test [6].

Regarding `NC(=O)CC(NC(=O)CCl)C(=O)O` (centres undefined), the growth inhibition in test [1] is -12.3% and -15%; in test [2] it was -24.8% and -8.15%; in test [3], 2.1%; in test [4], 12.4%; in test [5], -0.35%; in test [6], -22.4% and -16.1%.

For `CC1CCC2COC(=O)CCC2(C)C1C` (centres undefined), the growth inhibition is 5.95% in test [1]; 0.7% in test [2]; -9.75% in test [3]; -40.9% in test [4]; -17.4% in test [5]; -22.9% in test [6].

`CCCCCCCCC(O)C#CC(O)CCCCCCCC` (centres undefined): the growth inhibition in test [1] is -18%; in test [2], -20.9%; in test [3], -5.6%; in test [4], -12.9%; in test [5], -12.6%; in test [6], -8.85%.

As for `O=C(c1cccc(C(=O)N2CCOCC2)n1)N1CCOCC1`, the growth inhibition in test [1] is -9.95%; in test [2] it was 17.1%; in test [3] it was -3.5%; in test [4] it was -19.4%; in test [5], 5.15%; in test [6] it was 7.15%.

Regarding `O=C(O)/C(=C/c1cccc(Cl)c1)c1ccc(Cl)cc1`, the growth inhibition in test [1] was 0.85%; in test [2], -10.8%; in test [3], 0.7%; in test [4], -51.8%; in test [5], 2.4%; in test [6], -0.75%.

In the case of `CC[N+](C)(CC)CCNC(=O)C(c1ccccc1)c1ccccc1`, the growth inhibition in test [1] was 45.6%; in test [2], -1.45%; in test [3] it was 21.1%; in test [4], 0.5%; in test [5] it was 6.65%; in test [6] it was 16.2%.

Regarding `CC1=CC(=O)CC(C)(C)C1`, the growth inhibition in test [1] is 1.45%; in test [2] it was 5.95%; in test [3], -1.7%; in test [4], 6.4%; in test [5] it was 17.1%; in test [6], 3.45%.

In the case of `Cc1nc2ncnc(N)c2[nH]1`, the growth inhibition in test [1] was 3.55%; in test [2], -11%; in test [3], -12.5%; in test [4], -28.7%; in test [5], 11.2%; in test [6], -5.95%.

In the case of `Cc1ccc(C(C)C)cc1NC(=O)c1ccc([N+](=O)[O-])cc1`, the growth inhibition is -5.15% in test [1]; 16.4% in test [2]; 16.9% in test [3]; -5.8% in test [4]; 2.6% in test [5]; 21.6% in test [6].

In the case of `O=C(O)c1cccc(OCCO)c1`, the growth inhibition in test [1] was -10%; in test [2], -11.2%; in test [3] it was -35.8%; in test [4], -26.4%; in test [5] it was -17.9%; in test [6], -29.9%.

For the compound `O=Nc1ccc2ccccc2c1N=Nc1ccccc1C(=O)O`, the growth inhibition in test [1] is 20.5%; in test [2], 72.5% (active); in test [3], 45.6%; in test [4] it was 14.3%; in test [5], 53%; in test [6], 35.8%.

For `O=C1CN(c2cccc(Cl)c2)C(=O)CN1/N=C/c1ccco1`, the growth inhibition in test [1] was 18.9%; in test [2] it was -14.5%; in test [3] it was 18%; in test [4] it was 12.7%; in test [5] it was 23.8%; in test [6], 22.1%.
